Source: PubChem BioAssay AID720518 (National Center for Advancing Translational Sciences (NCATS), 2013)
Records with an inconclusive call do not appear. Activity calls are given as the source filed them. Calls come from the whole dose curve.

Assay: qHTS for Inhibitors of Cell Surface uPA Generation: Wild-type Protective Antigen (WT-PrAg) Counterscreen for Cherry-picked Compounds; note: 0% is about no effect
Conditions: cells, WT protective antigen toxicity counterscreen; series mostly up to 115 µM; activity (protection): at the top concentration

Row | Compound | activity (protection)
1 | CCSC1=NCCN1S(=O)(=O)c1ccc(Cl)cc1 | -1.62% (inactive)
2 | Cc1ccc(N2C(=O)CC(N3CCN/C3=C3\CC/C(=C\c4ccccc4)C3=O)C2=O)cc1 (stereo not given) | -0.58% (inactive)
3 | COc1ccc(C(c2sc3nc(C)nn3c2O)N2CCC(C(N)=O)CC2)cc1OC (stereo not given) | -1.53% (inactive)
4 | COc1ccc(CC(=O)Nc2nc(C)cs2)cc1OC | -2.07% (inactive)
5 | COC(=O)Cc1c(C)c2ccc(OCC(=O)N3CCCC(C)C3)c(C)c2oc1=O (stereo not given) | -1.64% (inactive)
6 | O=C(NCc1ccccn1)C1CCN(C(=O)c2cc3sccc3n2Cc2ccc(F)cc2)CC1 | -1.98% (inactive)
7 | Cc1cccc(-c2nc(CS(=O)CC(=O)NCc3cccs3)c(C)o2)c1 (stereo not given) | -1.45% (inactive)
8 | CN1CCN(c2ccc(S(=O)(=O)N3CCOCC3)cc2NC(=O)CSCc2ccccc2)CC1 | 0.65% (inactive)
9 | CC(C)(C)NC(=O)C(c1cccs1)N(C(=O)c1csnn1)c1ccccc1F (stereo not given) | -0.113% (inactive)
10 | COc1cc(C(=O)Nc2nnc(C)s2)cc(OC)c1OC | -1.63% (inactive)
11 | CCc1nnc(NC(=O)CSc2nnnn2-c2cccc(C(C)=O)c2)s1 | -0.331% (inactive)
12 | COc1cc(CN2CCN(S(=O)(=O)c3ccccc3)CC2)cc(OC)c1OC | -0.212% (inactive)
13 | O=c1[nH]c2c(s1)C(c1ccc(O)cc1)C1C3CCC(C3)C1S2 (stereo not given) | 4.5% (inactive)
14 | Nc1nc2ccc(Br)cc2o1 | -1.4% (inactive)
15 | C[C@H](CO)N1C[C@H](C)[C@@H](CN(C)C(=O)Nc2ccccc2)Oc2c(NS(=O)(=O)c3ccccc3)cccc2C1=O | 1.01% (inactive)
16 | CC(=O)c1ccc(NC(=O)Nc2ccc(Br)cc2C)cc1 | 1.01% (inactive)
17 | COc1ccc(NC(=O)/C(N=Nc2cc(S(=O)(=O)Nc3ccc(OC)cc3)ccc2OC)=C(\C)O)cc1 | -1.2% (inactive)
18 | Cc1cc(C)nc(N2N=C(C(F)(F)F)CC2=O)n1 | -1.02% (inactive)
19 | CC(C)(C)n1ncc2c(=O)n(Cc3ccc(Cl)cc3)cnc21 | -2.17% (inactive)
20 | CC1Cc2nc(SCC(=O)N3CCCC3)n(C)c(=O)c2S1 (stereo not given) | -2.11% (inactive)

Row | Compound | activity (protection)
21 | CCN(CC)c1c([N+](=O)[O-])c(=O)sc2ccccc12 | -0.788% (inactive)
22 | Cc1ccc(C(=O)COc2cc(O)c3c(=O)cc(-c4ccccc4)oc3c2)cc1 | -0.241% (inactive)
23 | O=C(O)CCCC(=O)NCCCCc1ccccc1 | -0.427% (inactive)
24 | Cc1ccc(S(=O)(=O)N2CCOCC2)cc1C(=O)OC1CCOC1=O (stereo not given) | -1.14% (inactive)
25 | O=C(CN1C(=O)CSCC1=O)NCc1ccc(F)cc1 | 0.538% (inactive)
26 | COc1ccc(CCNC(=O)Cn2cccc2C(=O)c2ccccc2)c(OC)c1 | -1.11% (inactive)
27 | CC1C2=C(CC(C)(C)CC2=O)NC2=C1C(=O)CC(C)(C)C2 | -0.457% (inactive)
28 | O=c1[nH]c2ccccc2cc1CN(CC1CCCO1)S(=O)(=O)c1ccccc1 (stereo not given) | -0.109% (inactive)
29 | Cc1ccc(N2C(=O)c3ccccc3C2(O)c2ccccc2)cc1 (stereo not given) | -0.943% (inactive)
30 | CC(C)(C)OC(=O)N(Cc1ccccc1)Cc1ccccc1OCc1cccc(NC(=O)C2CC2)c1 | -1.87% (inactive)
31 | Cc1ccc(OCc2cc(C(=O)N(C)Cc3cc(C4CC4)n[nH]3)no2)cc1C | -1.75% (inactive)
32 | CC(C)CN(C(=O)CN1CCC(C)CC1)c1c(N)n(CC(C)C)c(=O)[nH]c1=O | 0.779% (inactive)
33 | O=C(Nc1cccc(NC(=O)c2ccc(F)cc2)c1)c1ccc(F)cc1 | 0.799% (inactive)
34 | O=P1(NCCCl)OCCCN1CCCl (stereo not given) | 0.18% (inactive)
35 | COc1ccc2cc(CCNC(=O)c3ccc4c(c3)OCO4)c(=O)[nH]c2c1 | -0.196% (inactive)
36 | O=C(O)c1ccc(-n2nnnc2SCc2cccc(Br)c2)cc1 | -1.44% (inactive)
37 | Cc1cc(C)c(NC(=O)Cn2nnc(C(=O)NCc3ccc4c(c3)OCO4)c2N)c(C)c1 | 3.21% (inactive)
38 | CCCN1CCN(C2CCCCC2NS(=O)(=O)c2ccc(Cl)cc2)CC1 (stereo not given) | 9.95% (inactive)
39 | O=C(CCCC(=O)N(c1cccc(F)c1)C(C(=O)NC1CCCC1)c1ccc(O)cc1)Nc1ccccn1 (stereo not given) | -1.3% (inactive)
40 | O=C(NCCc1cn2ccsc2n1)c1cccs1 | -0.486% (inactive)
